Screening data as filed in PubChem.
Only some compounds are listed: those with a hit (about 1.2% of all), similar ones and a draw of the others.
RGS7-Gao reg – regulators of human RGS7-Galphao interaction. Multiplexed bead flow cytometry, RGS7-Galphao binding; actives lie on both sides. P09471. AID 1439. binding response (% of control), % at 10 µM. hit rate 0.35% among 220,000; in the data active means binding response below about 49% or above about 150%; inconclusive means no clear call, values can overlap the other calls; inactive means in between;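 further: fluorescent Galphao held in activated GDP-AlF4 state binding bead-coupled RGS7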
Target sequence (P09471 whole entry, looked up): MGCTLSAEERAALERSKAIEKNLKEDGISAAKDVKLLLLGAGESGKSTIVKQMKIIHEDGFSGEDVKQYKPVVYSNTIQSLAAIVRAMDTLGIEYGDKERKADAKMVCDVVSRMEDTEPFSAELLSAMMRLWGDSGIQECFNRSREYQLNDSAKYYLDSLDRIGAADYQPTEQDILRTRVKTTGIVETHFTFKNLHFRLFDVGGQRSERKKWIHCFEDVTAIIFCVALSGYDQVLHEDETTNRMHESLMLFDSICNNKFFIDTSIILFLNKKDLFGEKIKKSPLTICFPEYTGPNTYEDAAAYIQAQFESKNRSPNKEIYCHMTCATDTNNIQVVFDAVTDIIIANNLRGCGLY
GSH bead fluor – GSH bead compound fluorescence profile; hit rate 0.25% among 190,000; fluorescence (KMESF) at 10 µM; GSH beads flow cytometry, compound fluorescence 488/530 nm; active compounds read high; in the data active means fluorescence above about 89;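 further: glutathione beads carrying GST-tagged Bcl family fusion proteins plus one bare bead set; values are compound well signal with DMSO vehicle wells as background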
RGS8-Gao reg – modulates binding of RGS8 to human Galphao | AID 1423 | multiplexed bead flow cytometry; actives lie on both sides | response (percent of control binding), % at 10 µM | hit rate 0.34% among 220,000 | P09471; in the data active means response below about 60% or above about 140%; inactive means in between;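 further: Galphao activated as the GDP aluminium fluoride complex binding bead-coupled RGS8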
RGS16-Gao – modulates binding between human RGS16 and Galphao; O15492+P09471; bead-based flow cytometry RGS16-Galphao binding, fluorescence; actives lie on both sides; binding response (% of control), % at 10 µM; hit rate 0.38% among 220,000; AID 1441; call rule not given here;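 further: Galphao activated by GDP with aluminum fluoride before binding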
Target sequence (O15492 whole entry, looked up): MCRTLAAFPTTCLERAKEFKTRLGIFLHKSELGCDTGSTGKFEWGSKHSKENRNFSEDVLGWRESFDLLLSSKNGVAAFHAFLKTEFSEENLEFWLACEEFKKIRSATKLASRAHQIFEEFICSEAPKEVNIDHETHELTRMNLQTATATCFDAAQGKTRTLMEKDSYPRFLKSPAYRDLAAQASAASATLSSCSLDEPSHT
Target sequence (P09471 whole entry, looked up): as the sequence (P09471 whole entry, looked up) above
Avidin fluor – avidin bead compound fluorescence profile; AID 1775; hit rate 0.38% among 220,000; Avidin beads, compound fluorescence 488/530 nm, flow cytometry; active compounds read high; fluorescence (KMESF) at 10 µM; in the data active means fluorescence above about 47
RGS4-Gao reg – human RGS4-Galphao interaction regulation; AID 1415; binding response (% of control), % at 10 µM; P09471; hit rate 0.33% among 220,000; Multiplexed bead flow cytometry, RGS4-Galphao binding; actives lie on both sides; in the data active means binding response below about 49% or above about 150%; inactive means in between;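 further: fluorescent Galphao activated with aluminum fluoride binding bead-coupled RGS4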
Numbers without * were called inactive; ? = inconclusive; nt = no result given; + = active, no number; [ ] = another dose, or the depositor's remark.

SMILES | RGS7-Gao reg | GSH bead fluor | RGS8-Gao reg | RGS16-Gao | Avidin fluor | RGS4-Gao reg
COCCOC(=O)c1c(C)oc2ccc(OCC=C(C)C)cc12 | 110 | 24 | 101 | 100 | 48* | 105
Cc1ccc(C)n1-n1c(C)nc2scc(-c3ccccc3)c2c1=O | 139 | 17 | 100 | 106 | 86* | 109
CCOc1ccc(NC(=S)Nc2ccc(OC(F)(F)F)cc2)cc1 | 98 | 146* | 101 | 100 | 5 | 98
CC(=O)c1cc(F)c(N2CCN(C(=O)COc3ccc(F)cc3)CC2)cc1C | 104 | 93* | 105 | 103 | 5 | 103
Cc1ccc(N(CC(O)Cn2nc(C)cc2C)S(=O)(=O)c2ccc3ccccc3c2)cc1 (stereo not given) | 96 | 17 | 98 | 95 | 14 | 97
Cc1ccc(CS(=O)(=O)c2ccc(C(=O)N3CCN(c4ccccn4)CC3)cc2[N+](=O)[O-])cc1 | 100 | 20 | 89 | 36 | 60* | 100
CN(C)/C=C/C(=O)c1cnc(-c2ccccc2)s1 | 102 | 10 | 105 | 109 | 24 | 103
O=C(Cn1cnc2ccccc21)OCC(=O)N1CCc2ccccc2C1 | 141 | 11 | 119 | 122 | 52* | 142
Cc1nc2ccccc2c(=O)n1NC(=O)c1cccnc1Cl | 96 | 11 | 101 | 97 | 6 | 101
O=C(NCc1ccco1)/C(=C/c1cccnc1)NC(=O)c1ccco1 | 14* | 24 | 12* | 1.6* | -2 | 21*
CCC(CO)NCc1ccc(OC2CCCC2)cc1 (stereo not given) | 103 | 140* | 104 | 100 | 4 | 99
COc1cc2c(cc1NC(=O)CSc1nnc(Cc3cccs3)n1Cc1ccco1)oc1ccccc12 | 99 | 13 | 99 | 102 | 14 | 99
CC(C)Cc1cc(CN2CCC(CO)(Cc3ccccc3)CC2)[nH]n1 | ? | nt | 104 | 103 | 8 | 106
CC(=O)NC1(C(F)(F)F)C(=O)Nc2c1c(=O)[nH]c(=O)n2CC(C)C (stereo not given) | 106 | 10 | 100 | 102 | 8 | 103
COc1ccc(Oc2ccccc2/C=C/C(=O)O)cc1 | 98 | 12 | 100 | 101 | 33 | 98
CC(C)(C)NC(=O)NC(=O)COC(=O)c1ccco1 | 106 | 261* | 103 | 102 | 8 | 102
CN1/C(=C\C=C2/C(=O)Oc3ccccc3C2=O)C(C)(C)c2ccccc21 | 142 | 68 | 103 | 133 | 90* | 135
COc1ccc(OCC(=O)O/N=C(\N)Cc2ccc(Cl)cc2)cc1 | 108 | 22 | 97 | 100 | 54* | 101
O=C(O)c1ccccc1NS(=O)(=O)c1ccc2c3c(cccc13)C(=O)N2 | 133 | 19 | 104 | 108 | 75* | 114
O=C(Nc1ccc(N=Nc2ccccc2)c(NC(=O)C2CCCO2)c1)C1CCCO1 (stereo not given) | 102 | 13 | 104 | 94 | 12 | 103
COc1ccc(NC(C)=O)cc1NC(=O)c1ccc(C#N)cc1 | 98 | 13 | 99 | 99 | 12 | 98
COc1ccc(Cl)cc1S(=O)(=O)n1cnc2ccccc21 | 139 | 15 | 102 | 106 | 62* | 99
O=C(CSc1nc2ccccc2o1)N1CCCC1 | 101 | 260* | 102 | 100 | 8 | 103
COCCN(C(=S)Nc1cc(C)cc(C)c1)C(C)c1ccco1 (stereo not given) | 97 | 11 | 100 | 97 | 6 | 99
CCOC(=O)c1c(-c2cccc([N+](=O)[O-])c2)csc1NC(=O)C1CCCCC1 | 97 | 166* | 99 | 100 | 4 | 96
SMILES | RGS7-Gao reg | GSH bead fluor | RGS8-Gao reg | RGS16-Gao | Avidin fluor | RGS4-Gao reg
CC(C)(C)c1ccc(C(=O)N2CCCN(c3ccc([N+](=O)[O-])cn3)CC2)cc1 | ? | nt | 98 | 96 | 6 | 94
Cc1cc2ncn(CCC(=O)NC(C)(C)C)c2cc1C | 103 | 14 | 102 | 102 | 9 | 101
O=C(C(Cc1ccccc1)n1cccc1)N1CCCCC1 (stereo not given) | 100 | 24 | 101 | 102 | 6 | 102
CCN(c1ccccc1)S(=O)(=O)c1ccc(Cl)c(C(=O)NCC2CCCO2)c1 (stereo not given) | 102 | 16 | 101 | 105 | 7 | 102
COc1ccc(/C=C2\CCCc3c2nc2ccccc2c3C(=O)OCC(=O)c2c(N)n(C)c(=O)n(C)c2=O)cc1 | 102 | 6 | 104 | 102 | 2 | 101
O=C(COC(=O)CCSc1ccccc1)NCc1ccc(F)cc1 | 98 | 11 | 102 | 96 | 9 | 98
NC(=S)N/N=C1\CC(n2nnn(-c3cccc(Cl)c3)c2=S)C2COC1O2 (stereo not given) | 99 | 15 | 103 | 103 | 11 | 101
CN(C(=O)Nc1ccc(C(C)(C)C)cc1)C1CCCCC1 | ? | nt | 98 | 99 | 70* | 112
Cc1ccc(-n2c(C)n[nH]c2=S)cc1C | 103 | 9 | 103 | 107 | 11 | 102
CCN(CC)CCN1C(=O)C(=O)/C(=C(/O)c2c(C)[nH]c(C(=O)OC)c2C)C1c1cccs1 (stereo not given) | 99 | 10 | 103 | 100 | 8 | 98
COc1ccc(OC)c(C2C=C(c3ccc(C)c(C)c3)Nc3nnnn32)c1 (stereo not given) | 112 | 53 | 102 | 102 | 51* | 106
N/N=c1\sc2ccccc2n1-c1ccccc1 | 104 | 14 | 106 | 104 | 47* | 106
COc1cccc(OC)c1OCCCCN1CCCC1 | 107 | 15 | 100 | 95 | 56* | 98
CCN(CC)S(=O)(=O)c1csc(C(=O)OCC(=O)c2ccccc2)c1 | 88 | 104* | 95 | 86 | 4 | 83
N=C1C(c2ccccc2)=C(O)CN1c1cccc(S(=O)(=O)N2CCOCC2)c1 | ? | nt | 97 | 100 | 4 | 99
COc1ccc(C2CC(c3ccccc3)Nc3nc(N)nn32)cc1 (stereo not given) | 112 | 17 | 100 | 104 | 50* | 100
Cn1c(CSCc2ccc(F)cc2)nnc1SCC(=O)Nc1cccc(C(=O)O)c1 | ? | nt | 101 | 100 | 5 | 93
Cc1c(NC(=O)COC(=O)c2ccccc2Cl)c(=O)n(-c2ccccc2)n1C | 100 | 17 | 105 | 104 | 10 | 97
N#Cc1ccc(COC(=O)C2CCC(=O)N2)cc1 (stereo not given) | 105 | 258* | 103 | 107 | 7 | 105
OC[C@@H](O)[C@@H](O[C@H]1O[C@H](CO)[C@@H](O)[C@H](O)[C@H]1O)[C@H](O)[C@@H](O)CO | 98 | 65 | 98 | 92 | 6 | 100
O=C(CN1CCN(c2ccccn2)CC1)Nc1ccc(OCc2ccccc2)cc1 | 120 | 21 | 101 | 110 | 63* | 105
CCOCCCNC(=O)c1ccccc1OC1CCN(S(C)(=O)=O)CC1 | 100 | 18 | 103 | 108 | 10 | 99
N#Cc1cc(-c2ccccc2)cnc1Sc1ccc(Cl)cc1 | 101 | 23 | 99 | 103 | 8 | 100
Nc1c(C(=O)C2CC2)sc2nc(-c3ccccc3)cc(C(F)(F)F)c12 | 92 | 126* | 95 | 89 | 5 | 90
Cc1ccc(OC(=O)c2sc3ncn(C)c(=O)c3c2C)cc1 | 105 | 16 | 101 | 102 | 12 | 100
